The target in assay [1] is human Retinoic Acid Receptor gamma (RARg), RARG (gene 5916) (UniProt P13631). In words: ATG_RARg_TRANS: Attagene TRANS-FACTORIAL HepG2 Assay for human Retinoic Acid Receptor gamma (RARg) (AID 2283009; active means hit-call score of the fitted dose curve at least 0.9, where 1 is the maximum). The method, boiled down: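 Transient transfection of HepG2 with multi-reporter constructs, then 24 h chemical treatment. Total RNA isolated, reverse-transcribed, PCR-amplified, fluorescently labelled and resolved by capillary electrophoresis; activity scored as mRNA induction versus DMSO.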

In assay [2] the target is human RAR-related Orphan Receptor gamma (RORg), RORC (gene 6097) (UniProt P51449). The assay can be described thus: ATG_RORg_TRANS: Attagene TRANS-FACTORIAL HepG2 Assay for human RAR-related Orphan Receptor gamma (RORg) (AID 2283011; active means hit-call score of the fitted dose curve at least 0.9, where 1 is the maximum). The essentials:
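Readout: reporter transcript induction (RT-PCR, fluorescent primer extension, capillary electrophoresis) after 24 h compound exposure of transiently transfected HepG2 cells carrying a RORg-Gal4 chimera and GAL4-UAS reporters; DMSO served as baseline, with increasing signal fitted.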

Assay [3] concerns the target human Retinoid X Receptor beta (RXRb), RXRB (gene 6257) (UniProt P28702). In words: ATG_RXRb_TRANS: Attagene TRANS-FACTORIAL HepG2 Assay for human Retinoid X Receptor beta (RXRb) (AID 2283013; active means hit-call score of the fitted dose curve at least 0.9, where 1 is the maximum). The method, boiled down:
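Transfect HepG2 with GAL4-UAS multi-reporter constructs (chimeric NR-Gal4, TRANS format); dose compound 24 h; isolate RNA, RT-PCR, FAM primer extension, HpaI digest; quantify by capillary electrophoresis; positive direction vs DMSO.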

The target in assay [4] is human Vitamin D Receptor (VDR), VDR (gene 7421) (UniProt P11473). In words: ATG_VDR_TRANS: Attagene TRANS-FACTORIAL HepG2 Assay for human Vitamin D Receptor (VDR) (AID 2283022; active means hit-call score of the fitted dose curve at least 0.9, where 1 is the maximum). The essentials: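 HepG2 cells were transiently transfected with multiple GAL4-UAS reporter units, so signal reflects exogenous chimeric receptor-Gal4 activity. After 24 h compound exposure, reporter mRNA was measured by RT-PCR, fluorescent labelling and capillary electrophoresis, fitted for gain of signal versus DMSO.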

The target of assay [5] is Retinoic acid receptor RXR-alpha (Homo sapiens) (UniProt P19793). In words: ATG_RXRa_TRANS: Attagene TRANS-FACTORIAL HepG2 Assay for human Retinoid X Receptor alpha (RXRa) (AID 2283012; active means hit-call score of the fitted dose curve at least 0.9, where 1 is the maximum). The essentials:
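Transient transfection of human HepG2 with multiple GAL4-UAS reporter constructs; 24 h compound exposure; total RNA isolated, reverse-transcribed, PCR-amplified, 6-FAM labelled, HpaI-cut, resolved by capillary electrophoresis. Positive-direction fit versus DMSO.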

Assay [6] concerns the target human Thyroid Receptor alpha (THRa1), THRA (gene 7067) (UniProt P10827). In words: ATG_THRa1_TRANS: Attagene TRANS-FACTORIAL HepG2 Assay for human Thyroid Receptor alpha (THRa1) (AID 2283014; active means hit-call score of the fitted dose curve at least 0.9, where 1 is the maximum). The method, boiled down:
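HepG2 cells transiently transfected with multiplexed GAL4-UAS reporter units for exogenous chimeric THRa1-Gal4; reporter mRNA measured 24 h after dosing by RT-PCR, 6-FAM labelling, HpaI digestion and capillary electrophoresis. Gain-of-signal fitted versus DMSO baseline.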

Read-out in assay [7]: E-selectin (Homo sapiens) (UniProt P16581)
The assay can be described thus: BSK_3C_Eselectin: BioMAP Diversity Plus: 3C Assay for Eselectin Biomarker Activity (AID 2283015).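 On outcome: cell surface E-selectin protein quantified by ELISA 24 h after dosing.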 The note with it: primary human endothelial cells (HUVEC); actives raise or lower the signal. The method, boiled down:
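Primary human umbilical vein endothelial cells (3C system) were dosed with chemical and cell-surface E-selectin measured by ELISA 24 h later. Bidirectional curve fitting used DMSO as negative control and baseline.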

Read-out in assay [8]: Interleukin-1 alpha (IL1a), IL1A (gene 3552)
The assay can be described thus: BSK_BE3C_IL1a: BioMAP Diversity Plus: BE3C Assay for Interleukin-1 alpha (IL1a) Biomarker Activity (AID 2283016). The note with it: primary human bronchial epithelial cells; actives raise or lower the signal. The essentials: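 BE3C primary human bronchial epithelium; cpd 24 h; IL-1a by ELISA; bidirectional fit vs DMSO; parallel SRB (0.1% SRB, 10% TCA fix, 560 nm) for cytotoxicity.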

Read-out in assay [9]: Monocyte Chemoattractant Protein-1 (MCP1), CCL2 (gene 6347)
The assay can be described thus: BSK_3C_MCP1: BioMAP Diversity Plus: 3C Assay for Monocyte Chemoattractant Protein-1 (MCP1) Biomarker Activity (AID 2283017). The conditions noted are these: primary human endothelial cells (HUVEC); actives raise or lower the signal. The method, boiled down: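 Primary human umbilical vein endothelial cells (3C system) were exposed to test chemical for 24 h, after which MCP-1 was quantified by ELISA. Activity was fitted bidirectionally against DMSO as negative control and baseline.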

Read-out in assay [10]: Monocyte Chemoattractant Protein-1 (MCP1), CCL2 (gene 6347)
In words: BSK_4H_MCP1: BioMAP Diversity Plus: 4H Assay for Monocyte Chemoattractant Protein-1 (MCP1) Biomarker Activity (AID 2283018). The conditions noted are these: primary human endothelial cells (HUVEC); actives raise or lower the signal. The method, boiled down: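 ELISA read-out of MCP-1 from human vascular endothelial primary cells taken at 24 hours after compound exposure. Activity was fitted in both directions relative to DMSO, which served as negative control.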

Read-out in assay [11]: Human Leukocyte Antigen - DR isotype (HLADR), HLA-DRA (gene 3122)
In words: BSK_3C_HLADR: BioMAP Diversity Plus: 3C Assay for Human Leukocyte Antigen - DR isotype (HLADR) Biomarker Activity (AID 2283019). The note with it: primary human endothelial cells (HUVEC); actives raise or lower the signal. The method, boiled down: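 Primary human umbilical vein endothelial cells (3C system) were dosed with compound and cell-surface HLA-DR was quantified by ELISA at 24 h. Activity was fitted bidirectionally against DMSO as negative control and baseline.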

Read-out in assay [12]: Interleukin-8 (IL8), CXCL8 (gene 3576)
The assay can be described thus: BSK_3C_IL8: BioMAP Diversity Plus: 3C Assay for Interleukin-8 (IL8) Biomarker Activity (AID 2283020). The note with it: primary human endothelial cells (HUVEC); actives raise or lower the signal. The essentials:
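ELISA read-out of IL-8 from human umbilical vein endothelium, measured 24 h after chemical dosing. Activity is expressed relative to DMSO negative control, with both increases and decreases fitted.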

Read-out in assay [13]: Monokine induced gamma interferon (MIG), CXCL9 (gene 4283)
The assay can be described thus: BSK_3C_MIG: BioMAP Diversity Plus: 3C Assay for Monokine induced gamma interferon (MIG) Biomarker Activity (AID 2283021). The note with it: primary human endothelial cells (HUVEC); actives raise or lower the signal. The method, boiled down:
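Read-out is ELISA detection of MIG on human umbilical vein endothelial cells, taken 24 h after dosing. Gain or loss of signal was scored relative to DMSO controls using bidirectional curve fitting.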

Assay [14] can be described thus: BSK_3C_SRB: Viability Assessment in the BioMAP Diversity Plus: 3C Assay (AID 2283023).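 Further: fitted both ways against DMSO so a hit may be signal rise or drop.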 The conditions noted are these: primary human endothelial cells (HUVEC). The essentials: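 Primary human umbilical vein endothelial cells in the 3C system were read 24 h after compound dosing. Total protein was stained with 0.1% sulforhodamine B after 10% TCA fixation and read at 560 nm, with bidirectional fitting against DMSO as baseline.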

Read-out in assay [15]: Matrix Metallopeptidase 1 (MMP1), MMP1 (gene 4312)
The assay can be described thus: BSK_BE3C_MMP1: BioMAP Diversity Plus: BE3C Assay for Matrix Metallopeptidase 1 (MMP1) Biomarker Activity (AID 2283024). The note with it: primary human bronchial epithelial cells; actives raise or lower the signal. The method, boiled down:
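Human bronchial epithelial cells (BE3C system) exposed to compound for 24 h; MMP1 then quantified by ELISA. Activity was fitted in both directions relative to DMSO.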

Read-out in assay [16]: Pselectin, SELP (gene 6403)
The assay can be described thus: BSK_4H_Pselectin: BioMAP Diversity Plus: 4H Assay for Pselectin Biomarker Activity (AID 2283026). The note with it: primary human endothelial cells (HUVEC); actives raise or lower the signal. The essentials: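 ELISA read-out of P-selectin on human umbilical vein endothelium after 24 h of dosing. Values derive from bidirectional fitting relative to DMSO. Parallel SRB protein staining flagged overt cytotoxicity.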

Assay [17] in a line: BSK_4H_SRB: Viability Assessment in the BioMAP Diversity Plus: 4H Assay (AID 2283027).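 Further: cells exposed to compound for 24 h before staining.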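 On AC50: curves fitted both ways versus DMSO so AC50 may be loss or gain.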 The conditions noted are these: primary human endothelial cells (HUVEC). The essentials:
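Human umbilical vein endothelial cells, 24 h after chemical dosing; total protein measured by 0.1% sulforhodamine B staining after 10% TCA fixation, read at 560 nm. Bidirectional fitting against DMSO.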

Assay [18] is described as follows: BSK_BE3C_SRB: Viability Assessment in the BioMAP Diversity Plus: BE3C Assay (AID 2283028). The conditions noted are these: primary human bronchial epithelial cells. The method, boiled down: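 Human primary bronchial epithelial cells were exposed to test chemicals for 24 h. Total protein in parallel cultures was then measured by staining with 0.1% sulforhodamine B after 10% TCA fixation, with absorbance read at 560 nm. Activity was fitted bidirectionally against DMSO.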

Read-out in assay [19]: Thrombomodulin, THBD (gene 7056)
In words: BSK_3C_Thrombomodulin: BioMAP Diversity Plus: 3C Assay for Thrombomodulin Biomarker Activity (AID 2283029). The conditions noted are these: primary human endothelial cells (HUVEC); actives raise or lower the signal. The essentials:
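Read-out is ELISA of thrombomodulin on human umbilical vein endothelium 24 h after chemical dosing. Gain or loss of signal is scored relative to DMSO. Overt cytotoxicity is checked in parallel cultures by sulforhodamine B staining.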

Assay [20] is described as follows: BSK_3C_Vis: BioMAP Diversity Plus: 3C Assay for Morphology Visualization (AID 2283025).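 Further: fitted both ways so gain or loss versus DMSO counts.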 The note with it: primary human endothelial cells (HUVEC). The method, boiled down: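 Chemicals were added to primary human umbilical vein endothelium, cells were incubated 24 h, and morphology was then visualized by light microscopy. Gain or loss of signal was fitted bidirectionally relative to DMSO.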

For orientation: AC50 means the midpoint of the concentration-response curve, whichever way the signal moves.

Structures are written as SMILES. “And” between values parts separate entries of the source, which are not always exact repeats. Equal entries are not always repeated. Inconclusive results are not listed. Where a structure was tested more than once in an assay, its records may differ in their call. The source made the active and inactive calls. How the source made its calls, unless noted: active means hit-call score of the fitted dose curve at least 0.9, where 1 is the maximum; inactive means score below 0.9.

Chain of human RAR-related Orphan Receptor gamma (RORg), RORC (gene 6097) (P51449 whole entry, looked up, the tested form may be a part): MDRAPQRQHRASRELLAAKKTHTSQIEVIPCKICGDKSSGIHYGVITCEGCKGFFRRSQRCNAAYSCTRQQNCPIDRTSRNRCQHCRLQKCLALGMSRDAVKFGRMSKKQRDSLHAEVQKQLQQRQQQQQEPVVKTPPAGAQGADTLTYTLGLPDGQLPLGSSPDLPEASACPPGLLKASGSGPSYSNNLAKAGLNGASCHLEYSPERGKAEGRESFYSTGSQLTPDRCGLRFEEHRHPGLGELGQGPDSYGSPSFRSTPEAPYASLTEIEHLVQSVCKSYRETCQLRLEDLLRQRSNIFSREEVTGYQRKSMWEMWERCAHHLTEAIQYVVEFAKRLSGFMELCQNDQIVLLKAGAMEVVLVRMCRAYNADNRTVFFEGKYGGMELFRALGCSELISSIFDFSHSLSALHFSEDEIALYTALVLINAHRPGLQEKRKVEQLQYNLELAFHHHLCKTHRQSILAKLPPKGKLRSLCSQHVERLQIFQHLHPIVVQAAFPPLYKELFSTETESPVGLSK
Chain of Retinoic acid receptor RXR-alpha (Homo sapiens) (P19793 whole entry, looked up, the tested form may be a part): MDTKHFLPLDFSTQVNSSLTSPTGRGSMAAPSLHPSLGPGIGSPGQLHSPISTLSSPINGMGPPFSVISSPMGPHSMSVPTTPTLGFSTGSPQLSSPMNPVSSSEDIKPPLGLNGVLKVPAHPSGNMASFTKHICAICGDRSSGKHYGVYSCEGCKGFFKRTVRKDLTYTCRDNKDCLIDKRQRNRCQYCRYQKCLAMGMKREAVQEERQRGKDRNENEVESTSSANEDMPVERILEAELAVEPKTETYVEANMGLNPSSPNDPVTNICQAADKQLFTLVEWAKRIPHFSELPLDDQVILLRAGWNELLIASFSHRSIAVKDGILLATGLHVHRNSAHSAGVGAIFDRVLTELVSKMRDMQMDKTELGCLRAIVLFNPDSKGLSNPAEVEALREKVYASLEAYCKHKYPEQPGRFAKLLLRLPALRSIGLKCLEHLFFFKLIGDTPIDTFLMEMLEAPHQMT
Chain of E-selectin (Homo sapiens) (P16581 whole entry, looked up): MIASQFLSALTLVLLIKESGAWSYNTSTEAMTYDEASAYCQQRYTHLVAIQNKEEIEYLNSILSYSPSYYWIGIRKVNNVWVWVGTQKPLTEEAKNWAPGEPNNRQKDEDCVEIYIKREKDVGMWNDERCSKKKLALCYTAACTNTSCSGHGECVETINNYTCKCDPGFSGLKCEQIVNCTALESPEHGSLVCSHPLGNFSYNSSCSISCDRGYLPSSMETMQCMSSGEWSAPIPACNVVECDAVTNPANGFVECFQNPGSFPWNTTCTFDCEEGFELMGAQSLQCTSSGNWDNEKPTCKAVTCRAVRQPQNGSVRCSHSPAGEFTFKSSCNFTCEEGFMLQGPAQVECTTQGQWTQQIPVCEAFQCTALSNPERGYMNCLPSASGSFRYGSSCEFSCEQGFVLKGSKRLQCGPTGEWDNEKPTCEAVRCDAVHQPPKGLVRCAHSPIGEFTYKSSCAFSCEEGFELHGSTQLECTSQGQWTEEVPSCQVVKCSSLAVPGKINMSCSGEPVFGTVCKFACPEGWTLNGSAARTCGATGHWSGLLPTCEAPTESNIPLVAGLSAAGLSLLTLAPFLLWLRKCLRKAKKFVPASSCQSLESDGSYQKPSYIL
Chain of human Thyroid Receptor alpha (THRa1), THRA (gene 7067) (P10827 whole entry, looked up, the tested form may be a part): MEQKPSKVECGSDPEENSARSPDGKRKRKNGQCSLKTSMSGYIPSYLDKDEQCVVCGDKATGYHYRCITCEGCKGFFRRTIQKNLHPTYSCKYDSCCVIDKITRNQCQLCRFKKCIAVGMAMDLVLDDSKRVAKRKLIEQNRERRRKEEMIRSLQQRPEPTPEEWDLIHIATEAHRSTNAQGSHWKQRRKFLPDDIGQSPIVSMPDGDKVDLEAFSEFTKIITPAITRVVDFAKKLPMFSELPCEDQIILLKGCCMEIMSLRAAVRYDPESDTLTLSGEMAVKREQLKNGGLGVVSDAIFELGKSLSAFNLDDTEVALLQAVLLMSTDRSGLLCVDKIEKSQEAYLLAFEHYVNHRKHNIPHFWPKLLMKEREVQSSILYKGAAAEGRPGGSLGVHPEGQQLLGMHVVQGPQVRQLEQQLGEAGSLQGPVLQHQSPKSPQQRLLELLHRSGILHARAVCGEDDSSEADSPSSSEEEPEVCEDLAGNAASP
Chain of human Retinoic Acid Receptor gamma (RARg), RARG (gene 5916) (P13631 whole entry, looked up): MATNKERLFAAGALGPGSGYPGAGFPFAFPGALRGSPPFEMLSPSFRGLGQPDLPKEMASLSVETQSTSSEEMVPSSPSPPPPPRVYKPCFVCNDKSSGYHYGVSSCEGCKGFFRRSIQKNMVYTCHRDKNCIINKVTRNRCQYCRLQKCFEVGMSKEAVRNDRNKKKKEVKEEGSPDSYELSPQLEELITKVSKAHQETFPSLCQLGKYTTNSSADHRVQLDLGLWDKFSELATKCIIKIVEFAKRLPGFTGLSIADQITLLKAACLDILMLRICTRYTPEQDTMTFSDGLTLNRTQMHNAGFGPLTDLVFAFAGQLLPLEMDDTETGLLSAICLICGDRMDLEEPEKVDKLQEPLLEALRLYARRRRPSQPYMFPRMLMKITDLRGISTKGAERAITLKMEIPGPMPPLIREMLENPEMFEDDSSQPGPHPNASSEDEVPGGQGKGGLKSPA
Chain of human Vitamin D Receptor (VDR), VDR (gene 7421) (P11473 whole entry, looked up, the tested form may be a part): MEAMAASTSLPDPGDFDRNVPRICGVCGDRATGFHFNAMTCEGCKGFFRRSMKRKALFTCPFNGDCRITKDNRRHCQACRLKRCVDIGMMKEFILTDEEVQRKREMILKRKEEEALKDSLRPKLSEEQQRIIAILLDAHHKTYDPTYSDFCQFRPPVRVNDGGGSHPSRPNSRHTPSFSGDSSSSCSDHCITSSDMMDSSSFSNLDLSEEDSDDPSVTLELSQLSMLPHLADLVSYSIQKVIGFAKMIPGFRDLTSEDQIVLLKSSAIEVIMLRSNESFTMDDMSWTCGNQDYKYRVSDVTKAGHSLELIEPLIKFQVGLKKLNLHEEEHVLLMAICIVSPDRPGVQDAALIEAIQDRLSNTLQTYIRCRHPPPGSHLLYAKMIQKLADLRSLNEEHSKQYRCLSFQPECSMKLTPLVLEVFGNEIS
Chain of human Retinoid X Receptor beta (RXRb), RXRB (gene 6257) (P28702 whole entry, looked up, the tested form may be a part): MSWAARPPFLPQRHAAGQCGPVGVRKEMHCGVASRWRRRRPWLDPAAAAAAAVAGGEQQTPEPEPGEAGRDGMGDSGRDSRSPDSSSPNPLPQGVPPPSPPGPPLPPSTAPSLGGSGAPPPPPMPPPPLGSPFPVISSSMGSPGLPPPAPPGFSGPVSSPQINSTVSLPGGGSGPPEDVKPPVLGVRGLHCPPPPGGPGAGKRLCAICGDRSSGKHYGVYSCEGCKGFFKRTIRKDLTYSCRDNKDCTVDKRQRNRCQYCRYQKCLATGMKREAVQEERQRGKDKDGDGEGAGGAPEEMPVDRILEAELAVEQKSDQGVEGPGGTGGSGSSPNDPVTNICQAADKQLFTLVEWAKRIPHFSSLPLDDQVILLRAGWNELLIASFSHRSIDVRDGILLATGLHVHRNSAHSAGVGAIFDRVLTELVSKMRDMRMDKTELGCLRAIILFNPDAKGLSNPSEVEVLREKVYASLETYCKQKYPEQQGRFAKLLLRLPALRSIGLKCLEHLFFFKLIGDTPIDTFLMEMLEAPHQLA

On to `CCCCN(CC)C(=O)SCCC`, for which the outcome in assay [1], in assay [2] and in [4] was inactive. For the same molecule, the AC50 in assay [3] was 59.1 µM (active).

`C=CC(=O)OCC(F)(F)C(F)F`: the result in assay [1], in [5], in [6], in [8], in assay [9] and in assay [10] was inactive. For the same molecule, the outcome in assay [12], in [13], in [14], in assay [15], in [16] and in [17] was inactive. Further, the outcome in [18] and in assay [19] was inactive. In addition, the AC50 in assay [7] was 18.4 µM (active) and 20.4 µM (active); in [11], 41.1 µM (active) and 43.6 µM (active); in [16] it was 19.2 µM (active); in [19], 8.19 µM (active).

In the case of `CCCCc1ccc(O)cc1`, the molecule was called inactive in [1] and in assay [5]. For the same molecule, the AC50 in assay [3] is 64.2 µM (active).

As to `CC(C)CBr`, the outcome in assay [1] and in assay [6] was inactive.

As to `OCC(F)(F)OC(F)(F)C(F)(F)OC(F)(F)CO`, the result in assay [1], in assay [5], in assay [3], in [7], in assay [8] and in assay [9] was inactive. In addition, the outcome in [10], in assay [11], in assay [12], in [13], in assay [4] and in assay [14] was inactive. The result in assay [15], in assay [16], in [17], in assay [18] and in [19] was inactive.

With `COP(=O)(O)OC`, the molecule was called inactive in assay [1], in assay [2], in assay [6], in assay [7], in assay [8] and in assay [9]. The result in assay [11], in [12], in assay [13], in [15], in assay [20] and in assay [16] was inactive. Besides, the result in assay [17], in [18] and in assay [19] was inactive.

Consider `CCOP(=O)(O)C(N)=O`, for which the result in assay [1], in assay [2], in assay [3], in assay [6] and in [4] was inactive.

Regarding `CO/N=C(/C(=O)OC)c1ccccc1COc1ccccc1C`, the molecule was classed as inactive in [1], in assay [5], in [3], in [6] and in assay [4].

Regarding `OCC(F)(F)OC(F)(F)C(F)(F)OC(F)(F)C(F)(F)OC(F)(F)CO`, the molecule was called inactive in [1], in assay [5], in [6], in assay [7], in [8] and in assay [9]. In addition, the result in [11], in [12], in [13], in assay [4], in assay [15] and in assay [16] was inactive. For the same molecule, the outcome in assay [17], in [18] and in [19] was inactive. The AC50 in [3] is 17.4 µM (active); in assay [15], 39.8 µM (active); in assay [17], 30 µM (active).

As to `CCOP(=S)(OCC)SCS(=O)(=O)CC`, the result in [1], in [5], in assay [3], in assay [6], in assay [7] and in [8] was inactive. Also, the result in [9], in assay [11], in assay [12], in assay [13], in assay [4] and in [14] was inactive. Besides, the outcome in assay [15], in [20], in [16], in assay [17], in assay [18] and in assay [19] was inactive.

As to `Cc1ccc(O)cc1C`, the call in [1], in [5], in assay [3], in assay [6], in [7] and in assay [8] was inactive. The outcome in assay [9], in assay [10], in assay [11], in assay [12], in assay [13] and in [14] was inactive. For the same molecule, the outcome in assay [15], in assay [20], in [16], in assay [17], in assay [18] and in [19] was inactive.

The record behind these values is PubChem BioAssay (EPA / NIEHS).
